Screens deposited in PubChem BioAssay by National Center for Advancing Translational Sciences (NCATS).
Only some compounds are listed: those with a hit (about 18% of all), similar ones and a draw of the others.
IL-1B inflam inh: blocks inflammasome-driven IL-1 beta release | THP-1 LPS/ATP IL-1B secretion, AlphaLISA, 16 h; stronger effect = lower value | activity change, % at 57.5 µM | 4.7% of 360,000 active | AID 743279; in the data active = activity change below about -50%; inconclusive = mostly about -30% to -49%
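Secreted IL-1B measured by AlphaLISA bead assay after 16 h compound exposure of THP-1 cells; compounds (final up to 57.5 uM) added 1 h before LPS (250 ng/mL) and ATP (1.25 mM) stimulation; lower signal means less secretion.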
Six1-Eya2 blk: inhibitors of human Six1/Eya2 interaction. activity change, % (concentration not given with the values). AlphaScreen GST-Six1/His-Eya2 binding, biochemical; stronger effect = lower value. 0.56% of 360,000 active. Q15475+O00167; in the data active = activity change below about -65%; inconclusive = mostly about -30% to -63%
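GST-Six1 + His-Eya2 (5X stock: 250/500 nM); Tris pH 8.0, 300 mM NaCl, 0.05% BSA, 0.02% Tween 20; GSH donor/Ni acceptor beads; 1 h 37 °C dark; AlphaScreen readout.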
DT40 TDP1 no CPT: qHTS for Inhibitors of human tyrosyl-DNA phosphodiesterase 1 (TDP1): qHTS in cells in absence of CPT; DT40 Tdp1-/- hTDP1 cells, no CPT, ATP luminescence, 48 h; Potency, µM (doses to about 46.2 µM), actives largely listed as inhibitors; 15% of 420,000 active; AID 686978, 2013; also: nearly all actives have a fitted effect of over 55% in size
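No-CPT arm: Tdp1-/-;hTDP1 DT40 cells (400/well) plus compounds, incubated ≥48 hr at 37 °C. Readout CellTiter-Glo luminescence.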
CtBP-E1A blk: CtBP/E1A binding inhibition | AlphaScreen GST-E1A/His-CtBP binding, 1536-well; stronger effect = lower value | activity change, % (test concentration not listed) | 0.49% of 340,000 active | AID 651724; in the data active = activity change below about -65%; inconclusive = mostly about -30% to -63%
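Protein mix (5X: 125 nM each GST-E1A, His-CtBP) was incubated with pinned compound 2 h at 37 deg C in dark, in 50 mM Tris pH 8.0 buffer with 300 mM NaCl. Glutathione donor and nickel acceptor beads followed; AlphaScreen signal read after 1 h.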
DT40 TDP1 CPT: growth inhibition of DT40 Tdp1-/-;hTDP1 cells with camptothecin (screen for TDP1 inhibitors); chicken DT40 Tdp1-/-;hTDP1 cells + 20 nM CPT, ATP luminescence, 48 h; Potency, µM (doses to about 46.2 µM), actives largely listed as inhibitors; 12% of 420,000 active; AID 686979; also: nearly all actives have a fitted effect of over 55% in size
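Chicken DT40 Tdp1-/- cells stably complemented with human TDP1 were seeded at 400 cells/well in medium containing 20 nM camptothecin, exposed to pin-transferred compounds, and grown at 37 °C for at least 48 hr. Viability was read as ATP luminescence.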
TDP1 block: TDP1 (human) enzyme inhibition; 0.28% of 350,000 active; Potency, µM (highest dose often 130 µM), usual class: inhibitors; Q9NUW8; recombinant TDP1, AlphaScreen DNA substrate cleavage; also: nearly all actives have a fitted effect of over 40% in size
Target sequence (Q9NUW8 whole entry, looked up): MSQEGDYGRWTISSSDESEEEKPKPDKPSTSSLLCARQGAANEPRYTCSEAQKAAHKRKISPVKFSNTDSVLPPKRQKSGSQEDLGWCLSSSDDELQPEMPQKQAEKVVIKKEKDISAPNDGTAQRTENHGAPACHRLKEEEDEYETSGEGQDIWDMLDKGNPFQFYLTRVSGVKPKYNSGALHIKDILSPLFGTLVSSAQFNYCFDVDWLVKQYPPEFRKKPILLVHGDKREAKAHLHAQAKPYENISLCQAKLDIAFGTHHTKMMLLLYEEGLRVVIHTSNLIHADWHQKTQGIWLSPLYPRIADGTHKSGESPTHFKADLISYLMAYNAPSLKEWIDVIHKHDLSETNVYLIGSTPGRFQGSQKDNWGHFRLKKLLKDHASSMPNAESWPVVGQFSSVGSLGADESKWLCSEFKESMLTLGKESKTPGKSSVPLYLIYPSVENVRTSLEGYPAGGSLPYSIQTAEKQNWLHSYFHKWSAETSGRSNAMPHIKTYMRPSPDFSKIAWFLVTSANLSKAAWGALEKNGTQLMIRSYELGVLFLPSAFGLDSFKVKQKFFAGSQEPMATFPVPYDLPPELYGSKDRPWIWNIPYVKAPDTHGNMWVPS
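Compounds were preincubated with Tdp1 (1 nM final) for 15 min at room temperature before substrate (15 nM final) started a 5 min reaction; beads (10 ug/ml final) were then added for 10 min before AlphaScreen detection.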
Hits are given with their value; i = inactive; ? = inconclusive; nt = not tested or not shown; ! = not active in a repeat. Unless noted, calls follow the shape of the dose curve; as a rule, active = well fitted curve in the direction sought with a large enough effect; inconclusive = small, poorly fitted or top-dose-only effect, or another doubt; inactive = no such curve, though single readings can be large; an effect the other way counts as inactive or inconclusive.

SMILES	IL-1B inflam inh	Six1-Eya2 blk	DT40 TDP1 no CPT	CtBP-E1A blk	DT40 TDP1 CPT	TDP1 block
O=C(NCCc1ccccc1)Nc1ccc(Cl)cc1	i	i	i	i	i	i
CCC(C)NC(=O)COc1ccc(Br)c(C)c1 (configuration not stated)	i	i	?	i	?	i
CN(C)C(=O)CNc1ccn2nc(-c3cccc(OCCN4CCOCC4)c3)cc2n1	i	i	i	i	i	nt
Cc1ccc(C)c(NC(=S)NC(C)C(c2ccccc2)N2CCN(C)CC2)c1 (configuration not stated)	-62	i	?	i	?	i
COc1ccc(CC(=O)Nc2cc3oc4ccccc4c3cc2OC)cc1	?	i	?	i	?	i
COCCc1nn2c(=O)cc(COC(=O)c3ccco3)nc2s1	nt	nt	i	nt	i	i
CC1CCCN(CCCOc2ccc(Br)cc2Cl)C1 (configuration not stated)	-90	i	?	i	?	nt
COC(=O)CN1C(=S)N(Cc2ccccc2)C(=O)C1CC(=O)Nc1ccc(Br)cc1 (configuration not stated)	i	i	?	i	16.4µM	i
CCOCCCn1c(=N)c(C(=O)NC(C)c2ccccc2)cc2c(=O)n3cccc(C)c3nc21 (configuration not stated)	nt	nt	16µM	nt	16µM	nt
CCOC(=O)CN(C(=O)COc1nc(-c2ccccc2)cc(C)c1C#N)c1ccccc1C	i	i	10µM	nt	16µM	i
CC1CCc2nn(CC(=O)NCc3ccco3)cc2C1 (configuration not stated)	i	i	?	i	21µM	i
CCc1ccc(C(O)(c2ccccc2OC)C(CN2CCOCC2)c2ccccc2)cc1 (configuration not stated)	i	i	?	i	?	i
CC(=O)Nc1ccc(CNc2nc(NCc3cccs3)nc3ccsc23)cc1	i	i	i	i	i	nt
CCCCCC(=O)N1C[C@@H](O)[C@H](n2cc(-c3ccc(F)cc3)nn2)C[C@@H]1c1ccc(Cl)cc1	-56.5	i	14.6µM	i	16.4µM	nt
N=c1n(CCN2CCCC2)c2ccccc2n1CC(O)c1ccco1 (configuration not stated)	i	i	i	i	i	i
O=c1c2c([nH]c3ccccc13)CCCCCC2	i	i	16µM	i	23µM	i
C[C@H](NC(=O)C1CC(=O)N(c2ccc(F)cc2)C1)C(=O)N1CCCCC1 (some centres not stated)	i	i	?	i	i	i
Clc1cccc(-c2nc(NCCCN3CCOCC3)c3ccccc3n2)c1	?	i	23µM	nt	?	i
C=CCc1ccccc1OCC(=O)NNC(=S)NCc1ccccc1	i	i	5.2µM	i	6.5µM	i
O=C(NNC(=O)c1ccc2ccccc2c1O)c1cccs1	i	i	?	i	i	nt
Cc1c(NC(=O)c2ccc(COc3ccc4ccccc4c3)o2)c(=O)n(-c2ccccc2)n1C	i	i	23µM	i	?	i
O=C(c1ccc2c(c1)OCCO2)N1CCN(c2ccccn2)CC1	i	i	i	i	i	i
CCCCCCC1CC(CC(=O)Nc2ccc([N+](=O)[O-])cc2)C(=O)O1 (configuration not stated)	-61	i	?	i	18µM	i
CCC(=O)N1CCc2cc(S(=O)(=O)NCCC(=O)Nc3ccc(N(CC)CC)cc3C)ccc21	nt	nt	23µM	nt	?	i
Cc1ccccc1OCC(=O)Nc1ccc2c(c1)OCCO2	i	i	?	i	i	i
SMILES	IL-1B inflam inh	Six1-Eya2 blk	DT40 TDP1 no CPT	CtBP-E1A blk	DT40 TDP1 CPT	TDP1 block
Cc1ccc(NC(=O)CSc2nc3ccc(NC(=O)CCc4ccccc4)cc3s2)cc1	nt	nt	?	nt	?	i
CCC(=O)N1CCc2cc(OC)c(OC)cc2C1COc1ccccc1OC (configuration not stated)	i	i	?	i	?	i
CCCCc1cc(=O)oc2cc(OCC(=O)NC(Cc3c[nH]c4ccc(O)cc34)C(=O)O)ccc12 (configuration not stated)	i	i	i	i	i	nt
CC(C)c1ccc(C2C3=C(CC(C)(C)CC3=O)NC3=C2C(=O)c2ccccc23)cc1 (configuration not stated)	?	?	?	?	21µM	i
CCCn1c2ccccc2c2cnn(CC(=O)NC3CCC(C)CC3)c(=O)c21 (configuration not stated)	i	i	i	i	i	i
CCOc1ccc(S(=O)(=O)N2CCN(C(=O)c3cc4c(s3)CCCC4)CC2)cc1	i	i	?	i	16µM	i
COCCCNC(=O)C[C@@H]1C[C@@]2(C(=O)OC)CCCCC=C2N(CCC2=CCCCC2)C1=O	i	i	16µM	i	?	nt
CCNC(=S)N(Cc1ccco1)Cc1cc2cc3c(cc2[nH]c1=O)OCCO3	i	i	?	i	?	i
CSc1nc(N2CCN(CCO)CC2)c2sc3nc(-c4ccco4)c4c(c3c2n1)CCC4	nt	nt	nt	nt	nt	i
CCC1CCCCN1CCCNC(=O)c1cc2c(Cl)nc3ccc(C)cc3c2s1 (configuration not stated)	nt	nt	4.6µM	nt	5.2µM	i
COc1ccc(-c2csc(C(C)(O)c3ccc(OC)cc3)n2)cc1 (configuration not stated)	i	i	?	i	15µM	nt
COC(=O)[C@]12CCCCC=C1N(CCC1=CCCCC1)C(=O)[C@H](CC(=O)NCCCCc1ccccc1)C2	?	i	18µM	i	?	nt
O=C(CNCc1ccccc1)Nc1ccc(F)cc1	i	i	i	i	i	nt
C=CCn1c(SC(C)C(=O)c2c(N)n(C)c(=O)n(C)c2=O)nnc1-c1ccoc1C (configuration not stated)	i	i	i	nt	i	i
O=S(=O)(c1cccc2cnccc12)N1CCCNCC1	i	i	?	i	?	i
COc1ccc(-c2nc(SCC(=O)NC3CCCC3)c(-c3ccc(OC)cc3)[nH]2)cc1	i	i	16.4µM	i	?	i
CCN1C(=NCCOC)N[C@@H](c2cccc(F)c2)C(C(=O)OC)=C1C	i	i	i	i	i	nt
COc1cc2sc3cc(NCCCN4CCOCC4)ccc3c(=O)c2cc1OC	-75	i	?	?	?	i
COC(=O)c1ccc(NC(=O)CSc2nnc3c4ccccc4n(C(C)C)c3n2)cc1	nt	nt	nt	nt	nt	i
CC(=O)Nc1c2c(nn1-c1ccccc1C)CS(=O)C2 (configuration not stated)	i	i	i	nt	i	i
CC(=O)c1ccc(NC(=O)Nc2nnc(N3CCCC(C)C3)s2)cc1 (configuration not stated)	nt	nt	18µM	nt	6.5µM	i
Cc1ccc(C)c(N2CCN(C(=O)C(C)n3c(C)c4cnn(-c5ccccc5)c(=O)c4c3C)CC2)c1 (configuration not stated)	nt	nt	16.4µM	nt	20.6µM	i
O=C(CCNc1cccc(C(F)(F)F)c1)c1ccco1	i	i	16.4µM	i	20.6µM	i
Cn1cccc1/C=N\NC(=O)c1cncc(Br)c1	nt	i	i	i	i	i
COc1ccccc1/C=C/C(=O)Nc1ccc(S(=O)(=O)Nc2cc(C)nc(C)n2)cc1	i	i	i	i	i	nt
